Compound activity as filed in PubChem.
BAZ2B block: qHTS Assay for Inhibitors of BAZ2B. Bromodomain adjacent to zinc finger domain protein 2B (Homo sapiens), Q9UIF8. AlphaScreen BAZ2B-H3K14Ac peptide displacement. Potency, µM (titrated, usually from 114 µM), for the others: top-dose activity change, negative = inhibition, most hits filed as inhibitors. 360,000 compounds, 4.4% hits; further: on the % scale 0 is the no-effect control and ±100 the full control effect; nearly all actives have a fitted effect of over 60% in size
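BAZ2B 50 nM plus b-H3(5-23)K14Ac 50 nM, PBS pH 7.4/0.01% Tween-20, 30 min RT; compound added (max 110 uM), 30 min RT; streptavidin donor/Ni-chelate acceptor beads 10 ug/mL final, 20 min dark; AlphaScreen read.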
JMJD2A Tudor inh: qHTS Assay for Inhibitors of JMJD2A-Tudor Domain. Lysine-specific demethylase 4A (Homo sapiens), O75164. Potency, µM (series often up to 114 µM), inactives show at the highest dose activity change, negative = inhibition, hits mostly inhibitors. 390,000 compounds, 4.4% hits. AID 504339, 2011. AlphaScreen JMJD2A-Tudor / H3K4me3 peptide binding; further: on the % scale 0 is the no-effect control and ±100 the full control effect; nearly all actives have a fitted effect of over 50% in size
Target sequence (O75164 whole entry, looked up, the tested form may be a part): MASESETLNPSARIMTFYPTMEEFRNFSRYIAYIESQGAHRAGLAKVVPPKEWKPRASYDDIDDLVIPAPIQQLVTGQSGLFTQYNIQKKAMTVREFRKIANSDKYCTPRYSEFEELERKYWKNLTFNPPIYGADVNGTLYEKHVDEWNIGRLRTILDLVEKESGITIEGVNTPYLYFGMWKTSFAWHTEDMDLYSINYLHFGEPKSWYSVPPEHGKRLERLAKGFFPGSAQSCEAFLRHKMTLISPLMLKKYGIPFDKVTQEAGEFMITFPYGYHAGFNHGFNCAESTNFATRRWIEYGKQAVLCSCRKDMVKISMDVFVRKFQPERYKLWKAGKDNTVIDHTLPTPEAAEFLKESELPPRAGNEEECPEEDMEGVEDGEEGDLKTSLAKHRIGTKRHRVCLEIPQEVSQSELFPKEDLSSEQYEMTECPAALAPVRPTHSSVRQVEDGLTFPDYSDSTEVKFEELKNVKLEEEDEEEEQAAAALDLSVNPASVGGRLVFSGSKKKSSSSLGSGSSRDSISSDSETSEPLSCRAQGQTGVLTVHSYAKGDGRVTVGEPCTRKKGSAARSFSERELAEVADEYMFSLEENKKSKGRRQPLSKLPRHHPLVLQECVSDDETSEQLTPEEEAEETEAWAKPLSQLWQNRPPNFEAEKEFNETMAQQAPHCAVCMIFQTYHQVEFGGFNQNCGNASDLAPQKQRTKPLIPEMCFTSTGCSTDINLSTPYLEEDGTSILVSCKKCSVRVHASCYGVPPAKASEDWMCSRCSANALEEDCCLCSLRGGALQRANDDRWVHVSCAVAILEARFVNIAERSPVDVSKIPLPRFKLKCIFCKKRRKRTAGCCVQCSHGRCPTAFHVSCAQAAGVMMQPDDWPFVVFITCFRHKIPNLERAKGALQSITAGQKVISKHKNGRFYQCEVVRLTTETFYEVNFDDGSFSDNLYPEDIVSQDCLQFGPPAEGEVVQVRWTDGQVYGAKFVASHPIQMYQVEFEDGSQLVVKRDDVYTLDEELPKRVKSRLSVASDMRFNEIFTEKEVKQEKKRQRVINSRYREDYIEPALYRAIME
G9a inh: qHTS Assay for Inhibitors of Histone Lysine Methyltransferase G9a. Histone-lysine N-methyltransferase EHMT2 (Homo sapiens), Q96KQ7. G9a H3K9 monomethylation, AlphaScreen, 2 h. Potency, µM (top dose mostly 102 µM), for the others: at the highest dose activity, negative = inhibition, most hits filed as inhibitors. 350,000 compounds, 8.8% hits; further: on the % scale 0 is the no-effect control and ±100 the full control effect; nearly all actives have a fitted effect of over 75% in size
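Compounds were preincubated with 20 nM G9a for 15 min, after which biotinylated H3K9 peptide (500 nM) and SAM (20 uM) started a 2 h room-temperature reaction. Monomethylated product was quantified by antibody-based AlphaScreen chemiluminescence.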
HP1b chromo inh: HTS for Inhibitors of HP1-beta Chromodomain Interactions with Methylated Histone Tails; Potency, µM (doses to about 114 µM), for the others: at the top dose activity change, negative = inhibition, hits mostly inhibitors; AID 540317, 2011; 390,000 compounds, 0.56% hits; AlphaScreen HP1-beta / biotin-H3K9me3 peptide binding; further: nearly all actives have a fitted effect of over 70% in size
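AlphaScreen: HP1-beta (50 nM) preformed 30 min with biotin-H3(1-18)K9me3 peptide (50 nM) in PBS pH 7.4, 0.01% Tween-20. Compound added for 30 min at RT, then streptavidin donor/nickel chelate acceptor beads (10 ug/mL) for 30 min.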
L3MBTL1 inh: qHTS Assay for the Inhibitors of L3MBTL1; AID 485360, 2010; 230,000 compounds, 0.66% hits; Lethal(3)malignant brain tumor-like protein 1 (Homo sapiens), Q9Y468; AlphaScreen L3MBTL1–H3K9me1 peptide binding; Potency, µM (series often up to 57.1 µM), for inactives: top-dose activity, negative = inhibition, usual class: inhibitors; further: on the % scale 0 is the no-effect control and ±100 the full control effect; nearly all actives have a fitted effect of over 60% in size
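AlphaScreen assay: L3MBTL1 (50 nM final) was preincubated 30 min at room temperature with biotinylated H3(1-15)K9me1 peptide (75 nM final), then 30 min with library compounds; streptavidin donor and nickel chelate acceptor beads (10 ug/mL final) added, 30 min dark.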
* = called active by the depositor; ? = inconclusive; . = no result given; [ ] = dose if it differs, or a comment. The list is not random: actives were taken first. Their share in the collection is about 11%. The call rests on the fitted dose curve; in most records, active means well fitted inhibition curve with a large enough effect; inconclusive means small, poorly fitted or top-dose-only effect; inactive means no such curve, though single readings can be large or run the other way. Potency means the concentration at half of the fitted maximal effect.

SMILES	BAZ2B block	JMJD2A Tudor inh	G9a inh	HP1b chromo inh	L3MBTL1 inh
Cc1cc(C)n2nc(C(=O)NNC(=O)c3ccccc3)nc2n1	?	?	14.1µM*	33.2%	22.9%
CCN1CCN(C(=S)c2ccc(SC)cc2)CC1	3.2%	-17.1%	39.8µM*	?	.
C=CCNC(=O)N1CCC(n2nccc2NC(=O)CCCc2ccccc2)CC1	-2.7%	-17.2%	.	27.2%	.
N#C/C(=C\c1ccc(-c2ccc(Cl)c(C(=O)O)c2)o1)c1nc2ccccc2[nH]1	50.1µM*	?	-25.2%[59 µM]	7.2%	-27.9%
COc1ccc(OCCCCN(C)Cc2ccccc2)cc1	70.8µM*	20µM*	?	?	-8.9%
O=C(NCCCN1CCCC1)c1ccc(CS(=O)(=O)c2ccc(Br)cc2)o1	-27.3%	-14.8%	56.2µM*	26.8%	.
CC(Oc1ccccc1F)C(=O)N1CCC(c2nc3ccccc3o2)CC1 (stereo not drawn)	?	-0.7%	5.7%[59 µM]	26.2%	.
O=C(Nc1c2c(nn1-c1cccc(Cl)c1)CS(=O)C2)c1ccc2c(c1)OCO2 (stereo not drawn)	-1.5%	1.5%	?	39.6%	.
CCCn1c(C)nc2cc(Cl)c(N3CCN(c4nc(-c5ccc(C)cc5)cs4)CC3)cc21	-3.5%	-30.7%	.	-3.7%	-2.8%
COc1ccc(CN(C)CC2CCCN(CCc3ccccc3C)C2)cc1O (stereo not drawn)	-1.8%	-33.1%	.	19.8%	-11.3%
COc1ccc(Cn2ccnc2)cc1[N+](=O)[O-]	-21.9%	-11.4%	7.4%[59 µM]	9.1%	8.5%
Cc1ccc(-n2nc3c(=O)n(C(C)C(=O)NCCC4=CCCCC4)nc(C)c3c2C)cc1 (stereo not drawn)	-24.7%	44.7µM*	13.2%[59 µM]	45.6%	.
COc1ccc(-c2[nH]c(-c3ccc(C)cc3)nc2SCC(=O)NCc2ccco2)cc1OC	5.7%	-19.0%	50.1µM*	45.6%	.
Cc1cc2c(s1)c1cnn(Cc3ccccc3C)c(=O)c1n2C	.	-2.1%	.	.	.
Cc1ccc(NC(=O)C2CCN(S(=O)(=O)c3ccc4c(c3)CCCN4C(=O)C3CCC3)CC2)cc1	-0.6%	-14.8%	13.0%[59 µM]	14.9%[57 µM]	.
O=C(Nc1ccc(Cl)c(C(=O)N2CCOCC2)c1)c1ccccc1	0.7%	-3.9%	44.7µM*	31.7%	.
CC1CCC/C(=C\c2ccc(O)cc2)C1=O (stereo not drawn)	.	-6.1%	.	22.2%	.
Cn1c(N)c(C(=O)Nc2c(Cl)cccc2Cl)sc1=S	-36.8%	-31.3%	50.1µM*	-22.4%	-11.5%
O=C(Nc1ccc(CN2CCOCC2)cc1)c1ccc(-c2cc(Cl)ccc2Cl)o1	-35.6%	-11.4%	-12.6%[59 µM]	10.6%	.
CCN(Cc1ccncc1)C(=O)c1cc(COc2ccc(F)cc2Cl)on1	-6.3%	-18.1%	.	8.8%	.
CN(C)c1ccc(NC(=O)CCN2C(=O)c3cccc([N+](=O)[O-])c3C2=O)cc1	-35.4%	-17.1%	10µM*	29.2%	-10.9%
Cc1cc(C)[n+](-c2ccc(Oc3ccccc3)c(S(=O)(=O)[O-])c2)[nH]1	-17.4%	50.1µM*	?	8.8%	-3.0%
COc1ccc(CCNC(=O)CCc2cn(Cc3ccc(F)cc3)c3ccccc23)cc1OC	?	-27.1%	-41.9%[59 µM]	5.6%	.
CN(C(=O)c1nn(C)c2c1COc1ccccc1-2)c1cccc(C(F)(F)F)c1	-18.4%	-18.5%	-37.3%[59 µM]	-10.8%	.
S=C(c1ccc(-c2cc(Cl)ccc2Cl)o1)N1CCOCC1	35.5µM*	?	8.91µM*	17.8µM*	-24.2%
SMILES	BAZ2B block	JMJD2A Tudor inh	G9a inh	HP1b chromo inh	L3MBTL1 inh
CCc1sc(Nc2ccc(C)cc2Br)nc1-c1cc2cccc(OC)c2oc1=O	-0.7%	-18.7%	10.0%[59 µM]	12.7%	.
Cc1ccc(S(=O)(=O)ON2C(=O)c3cccc4cccc(c34)C2=O)cc1	-1.7%	-24.2%	27.8%[59 µM]	54.2%	0.3%
COc1ccc(C2C(C#N)=C(N)OC3=C2C(=O)CC(C)(C)C3)cc1OC (stereo not drawn)	-25.0%	-21.1%	2.8%	-12.1%	-8.8%
COc1ccc(S(=O)(=O)/N=C2/NC(=O)/C(=C\c3ccco3)S2)cc1	?	-25.3%	8.91µM*	6.4%	?
O=C1CCc2cc(S(=O)(=O)Nc3ccc4ccccc4c3)ccc2N1	.	-22.4%	.	.	.
CC[n+]1c(-c2ccc(C)cc2)csc1Nc1c(C)n(C)n(-c2ccccc2)c1=O	?	?	8.91µM*	?	-8.4%
Nn1c(SC/C=C/c2ccccc2)nnc1-c1cccnc1	1.6%	-17.3%	-71.0%[12.7 µM]	9.7%	.
C=C1C2CC[C@@]3(C)C(c4ccoc4)OC(=O)C[C@@]13OC1CC(OC(C)=O)C(C)(C)C(CC(=O)OC)[C@@]12C (stereo partly drawn)	.	.	-41.8%[2.33 µM]	.	.
CCC(=O)c1ccc(OCC(=O)O)c(OC)c1	1.3%	-0.3%	79.4µM*	49.1%	-15.9%
Cc1nn(-c2ccccc2)c(C)c1C(=O)OCC(=O)Nc1ccccc1	-2.2%	-9.8%	-21.7%[59 µM]	26.9%	2.6%
O=C(NCCNC(=O)c1ccco1)c1ccc(F)cc1	-10.2%	-3.4%	-1.7%	0.4%	7.6%
COc1cc(OC)cc(C(=O)N2CCN(C(=O)c3cccc(F)c3)CC2)c1	-7.6%	-5.4%	9.0%[59 µM]	28.9%	.
COc1cccc(-c2nc(SCC(=O)NC3CCCC3)c(-c3ccccc3)[nH]2)c1	-38.4%	?	-33.6%[59 µM]	-12.7%	.
O=C(NCc1ccco1)c1ccc(C(=O)NCc2ccco2)cc1	.	-24.3%	.	6.5%	.
CCC1CN(C(=O)N2CCC(C(=O)NCc3cccc(C)c3)CC2)c2ccccc2O1 (stereo not drawn)	-3.7%	-15.8%	-4.0%[59 µM]	-3.3%	.
COc1ccc(N2CCN(C(c3cccs3)C(C)NC(=O)C(=O)N3CCCC3)CC2)cc1 (stereo not drawn)	39.8µM*	?	44.7µM*	-3.7%	.
CSc1ccc(CNC(=O)CN2C(=O)C3CCCCN3c3ccc(C(=O)N4CCCC4)cc32)cc1 (stereo not drawn)	-13.0%	-13.7%	-16.6%[59 µM]	21.8%[57 µM]	.
O=S(=O)(Nc1ncccn1)c1ccc(NC(=S)NCc2ccco2)cc1	-19.5%	-25.7%[57.1 µM]	?	18.6%	.
COc1ccccc1C1Nc2c(sc3nc(C)cc(C)c23)C(=O)N1c1ccccc1 (stereo not drawn)	15.4%	-11.6%	12.6%[59 µM]	41.3%	.
Cc1cc(C)cc(-n2cc[nH]c2=S)c1	-25.7%	7.94µM*	0.794µM*	-4.0%	?
Cc1noc(/C=C/c2ccccc2F)c1S(=O)(=O)N1CCC(C(=O)Nc2ccc(C#N)cc2)CC1	-4.5%	-14.4%	-3.5%[59 µM]	19.9%[57 µM]	.
CN1c2ccccc2C(C)(C)C12C=Cc1cc(O)ccc1O2 (stereo not drawn)	44.7µM*	44.7µM*	.	?	-27.5%
